For 40 compounds, growth results are on record in PubChem BioAssay (NCI).

Compounds without any hit were thinned out: in the full panel of roughly 83,000, 20% have a hit.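 Note: values are percent growth. 100 is the growth of untreated cells, values between 100 and 0 indicate rising inhibition; between -100 and 0 indicates cell death.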 Unmarked numbers belong to inactive results. Activity calls are given as the source filed them.

The experiment relates to COLO 205 colon. The experiment can be described thus: NCI-60 one-dose screen, 48 h (100 = growth as untreated, 0 = no growth, -100 = all killed). The note with it: 10 µM unless noted. As for the experimental part: Cells are grown in 96 well plates and exposed to the test compound for 48 hours. Compounds are tested at a single concentration, which is 10^-5 M for most compounds. The reported endpoint is percent growth (GI% or GIPRCNT), where numbers from 0 - 100% represent growth inhibition, and numbers from -100% - 0 represent cell death. For example, a value of 40 represents 60% growth inhibition. A value of 0 means no net growth occurred over the course of the experiment. A value of -40 indicates 40% of cells at the beginning of the experiment died by the end of the experiment. A value of -100 means all cells are dead at the end of the experiment.
NCI-60 Human Tumor Cell Lines Screen was performed using the standard one-dose NCI protocol, which is described in more detail at https://dtp.cancer.gov/discovery_development/nci-60/default.htm.
Compounds with GIPRCNT values below 10 were considered active. Activity score was based on GIPRCNT using the following formula: […]
Score is 0 for GIPRCNT values of 100 or above, 50 for GIPRCNT values of 0, and 100 for GIPRCNT values of -100.
Consider `Clc1cccc(N/N=C/c2c[nH]c3ccc(Br)cc23)n1`, for which the growth was 31.9%.

Take `CCCCCCCS(=O)(=O)N1CCCC(C(=O)Nc2nc3ccc(NC(=O)c4ccc(F)c(OC)c4F)cc3s2)C1` (stereo not given): the growth is 82.9%.

Turning to `O=C(CCN1C(=O)/C(=C/c2ccc(F)cc2)SC1=S)N1CCOCC1`, the growth is 75%.

`O=C(N=Nc1c(O)[nH]c2ccc(Cl)cc12)c1ccc2nc(-c3ccccc3)[nH]c2c1`: the growth was 62%.

On to `Cc1nc(Nc2ccccn2)sc1C(=O)CC(SCC(=O)Nc1ccc(Cl)cc1)c1ccccc1F` (stereo not given), for which the growth is -49.7% (active).

For `CC1[C@H]2[C@H](C[C@H]3[C@@H]4CC=C5c6sc(Nc7ccccc7F)nc6CC[C@]5(C)[C@H]4CC[C@@]32C)O[C@]12CC[C@@H](C)CO2` (stereo not given in full), the growth is -88.3% (active).

As to `CC1=C(C#N)C2=NNCC(c3ccccc3)=NN2C(c2ccccc2)=C1`, the growth is 113%.

Regarding `O=C(N/N=C/c1ccc(-c2ccc(O)cc2)o1)c1[nH]c2ccc(Br)cc2c1-c1ccccc1`, the growth was -54.5% (active).

In the case of `CC1=C(C(=O)OCc2ccccc2)C(c2ccc(-n3cncn3)cc2)n2c(nc3ccccc32)N1` (stereo not given), the growth is 37.9%.

Regarding `CSc1ccc(C(=O)Nc2ccc3nnn(/C(C#N)=C/c4ccccn4)c3c2)cc1`, the growth is -66.2% (active).

For `S=c1c2ccccc2nc2n1CCc1c-2[nH]c2ccccc12`, the growth was 90.7%.

With `COc1ccc2[nH]cc(-c3cc(N)n4nc(-c5cn(C)c6ccccc56)cc4n3)c2c1`, the growth was -84.7% (active).

As to `COc1cc2c(c(OC)c1OC)C(=O)CC(c1cccc(NC(=O)c3cccc(NC(=O)[C@H](C)NC(=O)OC(C)(C)C)c3)c1)O2` (stereo not given in full), the growth was 81.8%.

Turning to `O=C(/C=C/c1ccc(O)c(O)c1)NC1CCOC1O` (stereo not given), the growth is 105%.

With `O=C(NNc1ccccc1)n1c(=O)c2ccccc2c(=O)n1-c1ccccc1`, the growth was 109%.

As to `CCC(C)(C)c1ccc(OCCCCCCN2CCN(c3ccncc3)CC2)cc1`, the growth was -84.4% (active).

Turning to `COC(OC)C1=C(C)OC(N)=C(C#N)C12C(=O)Nc1ccccc12` (stereo not given), the growth was 102%.

On to `CC(/C=C1\SC(=S)N(CCCC(=O)NC(CC(C)C)C(=O)O)C1=O)=C\c1ccccc1` (stereo not given), for which the growth was 124%.

In the case of `Cn1cc(-c2cc3nc(-c4c[nH]c5ccc(Br)cc45)cc(N)n3n2)c2ccccc21`, the growth was -83.5% (active).

Turning to `COc1ccc(C2=NN(C(C)=O)C(c3ccc(OCc4ccc(Cl)cc4)c(OC)c3)C2)cc1OC` (stereo not given), the growth was 41.3%.

On to `Cc1ccc(S(=O)(=O)c2nc(S(=O)(=O)c3ccc(C)cc3)c(Cl)s2)cc1`, for which the growth is -78.6% (active).

For the compound `COc1cc2c(c(OC)c1OC)C(=O)CC(c1cccc(NC(=O)c3cc(N)ccc3Cl)c1)O2` (stereo not given), the growth is 86.2%.

As for `CCOC(=O)C(N=Nc1ccc(S(=O)(=O)N=C(N)N)cc1)C(C)=O` (stereo not given), the growth was 106%.

As for `C=C1CC[C@@H]2[C@]3(C)COC(c4cn[nH]c4-c4cccc(Br)c4)O[C@@H]3CC[C@@]2(C)[C@@H]1C/C=C1/C(=O)OCC1O` (stereo not given in full), the growth was -58.3% (active).

As for `N#Cc1c(-c2cccc(Cl)c2Cl)cc(-c2c[nH]c3ccccc23)[nH]c1=O`, the growth was 105%.

Turning to `COc1cc(OC)c2c3nc4cc(C)c(C)cc4nc3n(CCN(C)C)c2c1`, the growth was 48.4%.

In the case of `CC(C)Sc1nc(NCCc2c[nH]c3ccccc23)c(C#N)c(-c2ccccc2)n1`, the growth is 11.9%.

As for `COc1ccc2[nH]c(O)c(N=NC(=O)COc3ccc(NC(=O)Nc4ccccc4)cc3)c2c1`, the growth is 53.6%.

With `O=C(CN1C(=O)/C(=C/c2ccccc2F)SC1=S)N1CCOCC1`, the growth was 98.5%.

For the compound `COc1cc(C2CC(c3cc(OC)c(OC)c(OC)c3)=NN2C(C)=O)ccc1OCc1ccccc1` (stereo not given), the growth was 10.9%.

As to `Cc1ccc(NC(=O)[C@]23CCC(C)(C)CC2C2=CCC4[C@@]5(C)C[C@@H](O)[C@H](O)[C@@](C)(CO)C5CC[C@@]4(C)[C@]2(C)CC3)cc1` (stereo not given in full), the growth was -65.9% (active).

In the case of `COc1ccc(C(=O)/C=C/c2ccc(OCc3ccccc3)c(OC)c2)cc1OC`, the growth is 51.5%.

Consider `Cn1cc(-c2cc(N)n3nc(-c4cn(C)c5ccc(Cl)cc45)cc3n2)c2ccccc21`, for which the growth was 117%.

As to `C=C1CCC2C3(C)COC(c4ccccc4F)OC3CCC2(C)C1CC(O)C1=CCOC1=O` (stereo not given), the growth was 22.5%.

As to `O=C(Cn1c(/C=C/c2cccc([N+](=O)[O-])c2)nc2ccccc2c1=O)Nc1ccccc1`, the growth is 81.1%.

`COc1cc2oc(-c3cccc(C(=O)Nc4ccc(Cl)cc4)c3)cc(=O)c2c(OCCNC(=O)[C@H](CO)NC(=O)OC(C)(C)C)c1OC`: the growth was -43.4% (active).

As for `CC1(c2cc3cc(Br)ccc3oc2=O)NC(=O)c2c(/C=C/C(=O)OC3CC4CCC3(C)C4(C)C)cccc2N1` (stereo not given), the growth is 88.7%.

In the case of `Cc1ccc(C(SCCNCc2cc(N(C)C)ccn2)(c2ccccc2)c2ccccc2)cc1`, the growth was -71.6% (active).

For the compound `C=C1CC[C@@H]2[C@]3(C)COC(c4cn[nH]c4-c4ccc(OC)cc4)O[C@@H]3CC[C@@]2(C)[C@@H]1C/C=C1/C(=O)OCC1O` (stereo not given in full), the growth is -83.1% (active).

With `O=C(NN1C(=O)/C(=C/C=C/c2ccc([N+](=O)[O-])o2)SC1=S)c1ccccc1O`, the growth is -82.1% (active).
